Screens (PubChem)
HT1080-NT tox – kills 2HG-producing HT-1080-NT fibrosarcoma cells. Potency, µM (series often up to 46.1 µM), for the others: at the highest dose activity, negative = less viability, hits mostly cytotoxic. 1.6% of 360,000 active. AID 686970. HT-1080-NT fibrosarcoma viability, CellTiter-Glo ATP luminescence, 48 h;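 also: NT is the 2HG producing partner of a matched IDH1 knockdown line; 0% = DMSO-treated cells and -100% = media-only wells without cells; nearly all actives have a fitted effect of over 55% in size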
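Fibrosarcoma NT cells, 750 per well in 5% FBS RPMI, were exposed to compound for 48 hours. Viability: CellTiter-Glo luminescence.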
KB-3-1 tox – KB-3-1 parental cell cytotoxicity; KB-3-1 viability, CellTiter-Glo ATP luminescence, 72 h; Potency, µM (doses to about 46.1 µM), hits mostly cytotoxic; 1.4% of 400,000 active; AID 1347075; also: % is scaled to controls: 0 for no effect and ±100 for the full control effect; nearly all actives have a fitted effect of over 60% in size
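Cells are dispensed, compounds pinned in, plates held at 37 °C for 72 h, then CellTiter-Glo is added and luminescence read after 10 minutes. Cell line: parental KB-3-1 in phenol-red-free DMEM, 10% FBS.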
KB-V1 cytotox – kills drug-selected multidrug resistant KB-V1 cells | KB-V1 MDR cells viability, CellTiter-Glo, 72 h | Potency, µM (doses to about 46.1 µM), hits mostly cytotoxic | 3.4% of 400,000 active; also: % is scaled to controls: 0 for no effect and ±100 for the full control effect; nearly all actives have a fitted effect of over 60% in size
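Cytotoxicity via CellTiter-Glo luminescence after 72 h compound exposure at 37 degrees C. Cells: drug-selected KB-V1 line, DMEM phenol-red free plus 10% FBS. Compounds tested at multiple concentrations; normalized data fitted to concentration-effect curves.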
MCF10A rereplic – inducers of DNA re-replication in MCF 10A breast cells; AID 624296; MCF 10A DNA re-replication, Hoechst nuclear intensity, 48 h; 2.9% of 350,000 active; Potency, µM (series often up to 46.1 µM), for the others: at the top dose activity, positive = re-replication, most hits filed as activators; also: % of control where 0% means no effect; nearly all actives have a fitted effect of over 50% in size
SW480 rerep – DNA re-replication induction in SW480 cells. SW480 DNA re-replication, Hoechst DNA content imaging, 48 h. Potency, µM (highest dose often 46.1 µM), without a hit: at the top dose re-replication activation, usual class: activators. 1.8% of 340,000 active. AID 624297; also: % of control where 0% means no effect; nearly all actives have a fitted effect of over 55% in size
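250 cells/well; 23 nL cpd via pin tool; 48 hr, 37 C, 5% CO2; Hoechst 40 min; imager read of total nuclear intensity, ex 405/em 500-530 nm.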
HT1080 IDH1KD tx – kills HT-1080 cells with IDH1 knockdown; Potency, µM (top dose mostly 46.1 µM), inactives show top-dose activity, negative = toxicity, actives largely listed as cytotoxic; AID 686971; HT-1080 IDH1 knockdown viability, ATP luminescence, 48 h; 2% of 360,000 active;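 also: 0% = DMSO wells and -100% = cell-free medium wells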
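Luminescent ATP read-out (CellTiter-Glo, 10 min at room temperature) after 48 h compound exposure at 37 °C gave viability of IDH1-knockdown HT-1080 cells. Activity was normalised to DMSO and cell-free wells, then fitted as concentration-response curves.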
Numbers without * were called inactive; i = inactive; ? = inconclusive; . = not tested or not shown; [ ] = remark or other dose. Shown are actives, neighbours in structure and some others; about 7.9% of the full set was active somewhere. Calls follow the shape of the dose curve; as a rule, active = well fitted curve in the direction sought with a large enough effect; inconclusive = small, poorly fitted or top-dose-only effect, or another doubt; inactive = no such curve, though single readings can be large; an effect the other way counts as inactive or inconclusive. Potency is read from the fitted curve at half-maximal effect.

SMILES | HT1080-NT tox | KB-3-1 tox | KB-V1 cytotox | MCF10A rereplic | SW480 rerep | HT1080 IDH1KD tx
O=C(CC[C@H]1O[C@@H](n2cnc3c(NC(=O)c4ccccc4)ncnc32)[C@H](O)[C@@H]1O)NCCCN1CCCC1=O | -1% | i | i | . | . | 2%
CCOC(=O)CSc1nc2c(sc3ccccc32)c(=O)n1Cc1ccc(OC)cc1 | . | i | i | . | . | .
Cc1ccc(-c2cccc(C(=O)NCCc3ccccc3)n2)c2ccccc12 | -26% | i | i | -3% | ? | -17%
CC1(C)NC(=O)N(CCCOc2ccc(Br)cc2Cl)C1=O | 3% | i | ? | -8% | -3% | -23%
O=C(Nc1ccc(Cl)cc1)Nc1cccc2nsnc12 | -5% | i | i | 18µM* | ? | -3%
Cc1cc(C)n(-c2ccn(Cc3ccc(Cl)cc3Cl)c(=O)n2)n1 | -15% | i | 7.3µM* | 2% | -4% | -22%
CC1CCN(c2ccc(NC(=O)Cc3ccccc3)cc2)CC1 | -1% | i | i | 0% | 2% | -1%
Nc1ccc2nc(-c3ccccc3)sc2c1 | ? | 16µM* | ? | 26µM* | ? | ?
CCc1ccc2oc(-c3ccc(OC)cc3)cc(=Nc3c(C)n(C)n(-c4ccccc4)c3=O)c2c1 | 0% | ? | 9.2µM* | ? | -55% | -1%
CSc1ccccc1NC(=O)Nc1cccc(Cl)c1Cl | -2% | i | ? | 23µM* | 6% | -23%
Cc1ccc(-n2ncc3c(=O)n(CC(=O)NCc4ccco4)cnc32)cc1C | ? | 23µM* | ? | ? | ? | ?
O=C(NNc1ccc(C(F)(F)F)cc1[N+](=O)[O-])c1ccc(NS(=O)(=O)c2ccc(F)cc2)cc1 | ? | i | i | 24% | -49% | 21µM*
CCOC(=O)/C(C#N)=C/c1cn(CCOc2ccc(OC)cc2)c2ccccc12 | -6% | i | i | 16µM* | 4% | -3%
CC(C)c1cc(C(=O)NNC(=S)NCc2ccco2)c(O)c(C(C)C)c1 | ? | i | i | ? | -2% | 16µM*
CCn1cc(C(=O)NCc2ccccc2)c(=O)c2cc(F)c(N3CCN(C(=O)c4ccco4)CC3)cc21 | 21µM* | ? | ? | ? | -6% | ?
CCCCCCNC(=O)n1cc(F)c(=O)[nH]c1=O | . | . | . | 21% | 42% | .
O=C(c1ccco1)N1CC2(CC(c3ccc(Cl)cc3)=NO2)CN1Cc1ccc(Br)cc1 (stereo not given) | 6% | i | i | . | . | 9%
COC(=O)c1cc(OC)c(OC)cc1NC(=O)C(C)Sc1ccc(C)cc1 (stereo not given) | 2% | i | ? | 3.7µM* | 15% | 2%
Oc1ccccc1C=Nc1cccc2ccccc12 | -3% | i | i | -2% | -6% | -12%
CC(NCc1ccc(-c2ccccc2)cc1)C(O)c1ccccc1 (stereo not given) | ? | i | i | 26µM* | 4.1µM* | 15µM*
COc1ccccc1NC(=O)Cc1noc(CSc2nnc(C(F)(F)F)n2C)n1 | 2% | i | i | -9% | -58% | 0%
O=c1cc(-c2ccccc2)[nH]c2nc3ccccc3n12 | ? | ? | ? | 6.5µM* | 10µM* | ?
CCN(CC)S(=O)(=O)c1ccc(NC(=O)c2cc3ccc4cccnc4c3[nH]2)cc1 | . | i | ? | . | . | .
CCN(C(=O)CCc1nc(-c2ccc(OC)cc2)no1)c1cc(OC)ccc1OC | -12% | ? | 16µM* | -14% | 0% | -10%
CCCOc1ccc(C(=O)NCC(c2ccc(OC)cc2)N2CCCCC2)cc1 (stereo not given) | . | i | i | . | . | .
O=C(CCCCl)Oc1ccc2cc(-c3ccc4ccccc4n3)c(=O)oc2c1 | 6% | i | i | 6.5µM* | 2.1µM* | 19%
Cc1ccc(-c2cc(C(=O)NN=C3CCCC3)c3ccccc3n2)cc1 | -18% | i | i | 1% | -4% | -10%
